Source: PubChem BioAssay
Compounds with a hit are over-represented: about 7.4% of the library has one in this group of screens.
SMN2 splice up – SMN2 splice variant enhancement. HEK293 SMN2-luciferase splicing reporter, luminescence, 30-36 h. Potency, µM (series often up to 46.1 µM), for the others: at the top dose activity change, positive = activation, most hits filed as activators. 210,000 compounds, 2.8% hits. AID 1458; also: % of control where 0% means no effect; nearly all actives have a fitted effect of over 55% in size
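HEK293 cells carry an SMN2 […]–luciferase reporter in which exon 7 inclusion puts luciferase in frame. Cells were plated 10-12 h before compound addition, then incubated 30-36 h at 37C. ONE-Glo luminescence was read; sodium butyrate at 4.5 mM final served as control.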
Rab9 promoter act – activates the Rab9 promoter; Potency, µM (doses to about 9.22 µM), for the others: at the top dose activation, negative = inhibition, actives largely listed as activators; Huh7 Rab9 promoter-luciferase reporter, luminescence, 24 h; 320,000 compounds, 2.8% hits; AID 485297; also: % of control where 0% means no effect; nearly all actives have a fitted effect of over 60% in size
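Quantitative HTS format; Huh7 Rab9-luciferase reporter cells (1500/well) receive compound 2 h post-plating, incubate 24 h at 37 °C, then get luciferase reagent for 10 min before luminescence reading.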
NPC1 prom act – activators of NPC1 promoter. Huh7 NPC1 promoter luciferase reporter, 24 h. Potency, µM (titrated, usually from 9.22 µM), for the others: top-dose activation, hits mostly activators. 320,000 compounds, 2.4% hits; also: % of control where 0% means no effect; nearly all actives have a fitted effect of over 60% in size
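Luciferase expression driven by the NPC1 promoter was measured in stably transfected Huh7 cells after a 24 h compound incubation, using a luciferase reagent and a luminescence read.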
KinaseGlo FLuc – blocks Kinase-Glo luciferase, a counter-screen artifact; Kinase-Glo luciferase, ATP luminescence, 8 min; Potency, µM (series often up to 38.3 µM), for inactives: at the highest dose activity change, negative = inhibition, actives largely listed as inhibitors; 200,000 compounds, 0.28% hits; AID 1379; also: % is scaled to controls: 0 for no effect and ±100 for the full control effect; nearly all actives have a fitted effect of over 60% in size
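Compounds were added to a substrate mix at pH 7.2 (50 mM imidazole, 10 uM ATP, within the enzyme's linear range), followed by Kinase-Glo detection reagent; luminescence was measured after 8 minutes at ambient temperature.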
ELG1 genotox – genotoxicity induction in ELG1-luciferase HEK293T cells | HEK293T ELG1-luciferase reporter, luminescence, 16 h | Potency, µM (top dose mostly 46 µM), without a hit: at the top dose activity change, positive = activation, usual class: activators | AID 504466 | 330,000 compounds, 1.3% hits; also: % of control where 0% means no effect; nearly all actives have a fitted effect of over 60% in size
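Screening used a luciferase reporter fused to human ELG1 in HEK293T cells. Luminescence was read on a CCD plate imager after 16 hr exposure and 30 min ONE-Glo incubation.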
FLuc counter – inhibits or activates purified firefly luciferase, miR-21 counter-screen; purified FLuc, Km substrates, luminescence inhibition; 360,000 compounds, 6.9% hits; Potency, µM (highest dose often 57.5 µM), inactives show top-dose activity change, negative = inhibition, actives largely listed as inhibitors; P08659; AID 588342;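 also: plate controls were vehicle for no effect and reference inhibitor for full effect; nearly all actives have a fitted effect of over 55% in size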
Target sequence (P08659 whole entry, looked up): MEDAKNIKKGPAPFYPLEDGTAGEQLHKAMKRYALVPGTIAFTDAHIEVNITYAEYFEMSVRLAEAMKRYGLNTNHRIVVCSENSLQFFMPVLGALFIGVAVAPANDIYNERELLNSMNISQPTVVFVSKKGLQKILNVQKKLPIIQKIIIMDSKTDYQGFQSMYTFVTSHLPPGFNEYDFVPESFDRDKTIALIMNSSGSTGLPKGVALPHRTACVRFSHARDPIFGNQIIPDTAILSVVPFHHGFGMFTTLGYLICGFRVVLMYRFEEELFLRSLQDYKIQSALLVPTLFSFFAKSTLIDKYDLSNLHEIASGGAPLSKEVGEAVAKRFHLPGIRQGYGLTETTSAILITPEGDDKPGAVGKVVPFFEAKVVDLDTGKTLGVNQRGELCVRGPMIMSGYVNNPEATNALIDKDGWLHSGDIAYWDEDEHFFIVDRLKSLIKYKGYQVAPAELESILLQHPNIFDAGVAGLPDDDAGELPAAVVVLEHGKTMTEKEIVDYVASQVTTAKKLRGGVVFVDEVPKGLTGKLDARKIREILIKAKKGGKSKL
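Purified P. pyralis luciferase (10nM final) with 10uM D-luciferin and 10uM ATP (Km levels) in 50mM Tris acetate pH 7.5, 10mM Mg acetate, 0.01% Tween-20, 0.05% BSA; qHTS 6-point titration, ~60 µM downward; luminescence read.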
An asterisk follows results filed as active; ? = inconclusive; / = not tested or not shown; [ ] = another dose, or the depositor's remark. Calls follow the shape of the dose curve; as a rule, active = well fitted curve in the direction sought with a large enough effect; inconclusive = small, poorly fitted or top-dose-only effect, or another doubt; inactive = no such curve, though single readings can be large; an effect the other way counts as inactive or inconclusive. Potency is read from the fitted curve at half-maximal effect.

SMILES	SMN2 splice up	Rab9 promoter act	NPC1 prom act	KinaseGlo FLuc	ELG1 genotox	FLuc counter
CN(C)CC[C@H](c1ccc(Br)cc1)c1ccccn1	0%[20.6 µM]	/	/	-4%[17.1 µM]	/	/
COc1ccc(N2C(=O)C3C(C2=O)C2C=CC3C23CC3)c(OC)c1 (stereo not given)	-1%	8%	-1%	-2%	6%	13µM*
CC(=O)Nc1nc(COc2ccccc2)cs1	18µM*	?	3.2µM*	-7%	10µM*	?
CN1C(=O)/C(=C\c2ccco2)N=C1c1ccc(Cl)cc1Cl	/	-2%	-2%	/	4%	17µM*
O=C(NCCCN1CCN(c2ccc(F)cc2)CC1)c1cc2c(Cl)nc3ccccc3c2s1	8%	/	/	/	/	0%
COc1cccc(C(=O)Nc2cccc(OCC(=O)c3ccccc3)c2)c1	-17%	2%	2%	-4%	-15%	12µM*
O=C(CCSCc1cccc(Cl)c1)N1CCN(c2ccc(Cl)cc2)CC1	/	/	/	/	/	3%
Cc1cccc(C)c1NC(=O)Cn1cc(C(=O)C2CC2)c2ccccc21	-14%	/	/	/	/	-4%
O=C(CCN1CCOCC1)c1ccc2c(c1)OCCO2	25%	5%	1%	0%	5%	-4%
c1ccc(Cc2ccc(OCCn3cncn3)cc2)cc1	-28%	0%	-3%	-3%	?	1%
c1ccc2oc(SCc3cn4ccccc4n3)nc2c1	14µM*	1.1µM*	1.4µM*	-4%	4.6µM*	9.5µM*
O=c1[nH][nH]c(C(F)(F)F)c1C=Nc1ccccc1Cl	-9%	1%	-4%	2%	0%	?
COc1cc(C)ccc1OCCOc1ccccc1Cl	5%	?	?	-5%	?	19µM*
O=c1oc2ccccc2cc1-c1csc(NN=C2CCCCC2)n1	?	?	?	-4%	14%	13µM*
COc1ccc(C)c2sc(=NC(=O)c3ccccc3)n(C)c12	11µM*	2.8µM*	?	13µM*	6.5µM*	2.1µM*
O=C1/C(=C\c2ccncc2)CCc2ccccc21	/	-10%	0%	/	-12%	9.5µM*
Cc1cc(C)c(NC(=O)CCCn2c(C)c3cnn(-c4ccccc4)c(=O)c3c2C)c(C)c1	-19%	/	/	/	/	-10%
CCOC(=O)c1cc2c(=O)n3ccccc3nc2n(CC2CCCO2)c1=NC(=O)c1ccc(F)cc1 (stereo not given)	5%	/	/	/	/	0%
CC(=O)c1sc(N/N=C\c2cccc(Br)c2)nc1C	?	18%	-3%	-4%	6%	11µM*
O=C(Nc1ccc2nc(SCC(=O)N3CCCc4ccccc43)sc2c1)c1cccc(Cl)c1	/	/	/	/	/	-11%
Cc1c(CC(=O)N[C@@H](C)C(=O)O)c(=O)oc2cc3occ(-c4ccccc4)c3cc12	/	-2%	-1%	/	-6%	21µM*
Cc1nc2ccc(N=NC3=C(O)CCCC3=O)cc2s1	?	-3%	5%	-14%	?	11µM*
Cc1cc(C(=O)Nc2cccc(F)c2)c2c(C)nn(-c3cccc(Cl)c3C)c2n1	/	/	/	/	/	-4%
CN(C)c1ccc(NC(=O)CCn2c(=S)oc3ccccc32)cc1	1%	17%	13%	0%	16%	4.3µM*
CC1=C(C(=O)N2CCN(c3cccc(Cl)c3)CC2)C2(CCCCC2)OC1=O	/	/	/	/	/	-7%
